# Shown are actives, neighbours in structure and some others; about 2.1% of the full set was active somewhere.
# IL1B NFkB inh: inhibitors of IL-1B driven NFkB p65 nuclear import, primary screen, imaging, HUVEC, IL-1B stimulus, high-content imaging; HUVEC IL-1B NFkB p65 nuclear translocation imaging; inhibition, % at 2 µM; actives 0.43% (n = 94,000); AID 796, 2007;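 active = inhibition above about 30% together with a positive call from visual inspection of the well image, limit read from the data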;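 also: nuclear over cytoplasmic p65 intensity ratio measured by imaging; 0% = IL-1B stimulated DMSO wells and 100% = unstimulated DMSO wells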
# IL1B NFkB pot: enhancers of NFkB p65 translocation in HUVEC – imaging, IL-1B stimulus, high-content imaging, primary screen | activation, % at 2 µM | actives 0.3% (n = 94,000) | HUVEC IL-1B NFkB p65 nuclear translocation imaging | AID 819, 2007;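 active = activation above 40%, about the mean plus 3 SD, also judged a hit on visual image review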;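 also: percent activation is computed from the nuclear over cytoplasmic p65 intensity ratio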
# IL1B cytotox: cytotoxicity in IL-1B stimulated HUVEC, primary screen, cytotoxicity control for IL-1B NFkB translocation project, imaging, Hoechst nuclear count, IL-1B stimulus; cell count reduction, % at 2 µM; HUVEC cell count loss; actives 0.41% (n = 94,000);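 active = cell count reduction more than 3 SD above the screen-wide mean, cut at about 70% in these data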;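 also: normalized per plate to untreated control cells as the no-loss baseline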
# Measles CPE: compounds protecting cells from measles virus cytopathic effect, primary screen, measles RdRp inhibitor project, single point, MLSMR library, absorbance. Measles virus-infected cells, CPE protection. protection (pct of control), % at 4 µM. actives 1.5% (n = 140,000); in the data active = protection mostly above about 24%, no sharp cut-off; inactive = mostly below about 26%
# Numbers without * were called inactive; x = not tested or not shown.
SMILES,IL1B NFkB inh,IL1B NFkB pot,IL1B cytotox,Measles CPE
CCOC(=O)c1[nH]c(C)c(C(=O)NC2CCCCC2)c1C,-39.2,39.2,-1.9,4.1
O=C(CCCCCCCC(=O)NCC1CCCO1)NCC1CCCO1 (stereo not given),-26.7,26.7,-33.1,9.3
COc1cc(OC)c(C2SCCS2)c(OC)c1,x,x,x,33.1*
CCn1cc(C(=O)NC2CCC(C)CC2)c(=O)c2cc(S(=O)(=O)N3CCCCC3)ccc21 (stereo not given),0.5,-0.5,7.9,90.9*
O=C(NCCC(=O)N1CCN(c2ncccn2)CC1)c1ccccc1Cl,5.0,-5.0,-7.4,3.5
O=Cc1cc2ccccc2nc1SCc1ccc(Cl)c(Cl)c1,33.8*,-33.8,64.7,4.0
COc1ccc(NC(=O)CCN2CCCC(C)C2)cc1 (stereo not given),9.8,-9.8,-4.2,41.4*
COC(=O)c1ccc2c(c1)C(C)(C)C(/C=C/c1ccc(O)cc1)=[N+]2C,33.8*,-33.8,-5.8,-1.9
COCCn1c(SCC(=O)OC(C)C)nnc1-c1ccccc1,-3.1,3.1,-16.9,2.8
COC(=O)c1coc(-c2ccc(OC)cc2)c1C(=O)OC,3.1,-3.1,-81.2,21.5
COC(=O)c1ccc(CSc2nc3c(cnn3-c3ccc(C)c(C)c3)c(=O)[nH]2)o1,-3.6,3.6,-21.0,29.9*
c1ccc2sc(SCc3ccc(-c4nnco4)cc3)nc2c1,2.9,-2.9,18.0,13.1
CCCC(=O)N(Cc1cc2ccccc2[nH]c1=O)c1ccccc1OC,0.5,-0.5,-14.8,38.0*
COC(=O)c1sc(NC(C)=O)c(C(=O)OC)c1C,x,x,x,27.2
COC(=O)C(CCSC)NC(=O)C(NC(=O)C1CCC(C)CC1)C(C)C (stereo not given),6.1,-6.1,-6.3,0.5
CCOc1ccc(S(=O)(=O)Nc2cccc(C(=O)N3CCN(c4ccc(OC)cc4)CC3)c2)cc1,-20.7,20.7,12.5,83.6*
CC(=O)c1ccc(N2CCN(C(=O)CCS(=O)(=O)c3ccc(C)cc3)CC2)cc1,x,x,x,47.4*
COc1ccc(CNC(N)=O)cc1OC,x,x,x,26.6
CS(=O)(=O)NCCOc1ccc(S(=O)(=O)N2CCCc3ccccc32)cc1,-1.1,1.1,-14.1,8.5
Cc1cc(C(=O)N/N=C/c2ccccc2Br)no1,7.8,-7.8,21.3,10.9
COc1ccc(CCC(N)=O)cc1OC,-3.9,3.9,-15.5,27.3*
Cc1ccc(OCCn2cnc3ccccc3c2=O)c([N+](=O)[O-])c1,x,x,x,4.0
CCCCS(=O)(=O)Nc1ccc2ncn(C)c(=O)c2c1,-2.9,2.9,72.2*,3.0
Cc1ccc(S(=O)(=O)N2CCOCC2)cc1C(=O)OCC(=O)N1CCc2ccccc2C1,1.4,-1.4,-5.2,29.5
O=c1c2ccccc2oc2nc(-c3cccs3)n(CCc3ccccc3)c(=O)c12,x,x,x,23.1
SMILES,IL1B NFkB inh,IL1B NFkB pot,IL1B cytotox,Measles CPE
CCc1n[nH]c(=S)n1/N=C/c1ccc2c(c1)OCO2,-1.5,1.5,-16.4,42.2*
COC(=O)c1ccccc1NC(=O)CSc1nnc(CNS(=O)(=O)c2ccc(C)cc2)n1C,8.3,-8.3,-7.0,14.4
CCSC(=O)N(CC)CC(=O)Nc1c(CC)cccc1CC,-15.0,15.0,-3.8,32.4*
O=C(CCSc1ccccc1)Nc1ccc(S(=O)(=O)N2CCOCC2)cc1,12.7,-12.7,13.9,2.6
CN1CCN(C(=O)c2ccccc2NC(=O)c2cccs2)CC1,3.8,-3.8,18.0,45.4*
CCOc1ccc(-n2cc(-c3ccccc3)c3c(SC(C)C(=O)OC)ncnc32)cc1 (stereo not given),x,x,x,19.2*
CCOC(=O)C(NCc1ccco1)(NC(=O)c1ccccc1)C(F)(F)F (stereo not given),-2.0,2.0,-8.4,2.9
CCOc1ccccc1NC=C1C(=O)OC(C)(C)OC1=O,-1.9,1.9,19.3,20.8
COc1ccccc1NC=C1C(=O)OC(C)(C)OC1=O,91.2*,-91.2,-0.8,18.3
COC(=O)CSc1nnc(CNS(=O)(=O)c2ccc(Cl)cc2)n1C,-3.0,3.0,-18.6,36.7*
O=C(OCC(=O)N1N=C(c2ccc(Cl)cc2)CC1c1ccco1)c1ccccc1O (stereo not given),-9.2,9.2,20.5,0.8
CC(C)Cn1cc(C(=O)N2CCOCC2)c2c3ccccc3n(C)c2c1=O,-11.4,11.4,-14.6,39.8*
O=C(CCCCCn1c(=O)[nH]c2ccsc2c1=O)N1CCN(C2CCCCC2)CC1,-1.3,1.3,-6.3,8.7
